# In PubChem BioAssay (NCATS):
# Results filed as inconclusive are left out. Active and inactive are the calls of the source.
# Assay: qHTS for identification of novel therapeutic agents for treatment of microphthalmiaassociated transcription factor (MiT) renal cell carcinoma (RCC) (AID 1963991)
# Details: CellTiter-Glo, 48 h; for Potency: active = Z-AUC below -0.8 in all three lines; for z-score: stronger effect = lower value
# Source text: PI: Marston Linehan Ph.D.
# Urologic Oncology Branch, Center for Cancer Research (CCR)
# National Cancer Institute (NCI), National Institute of Health (NIH), Bethesda, Maryland
# MiT-Renal Cell Carcinoma (RCC) is characterized by genomic translocations involving microphthalmia-associated transcription factor (MiT) family members TFE3, TFEB, or MITF. MiT-RCC represents a specific subtype of sporadic RCC that is predominantly seen in young patients and can present with heterogeneous histological features making diagnosis challenging. Moreover, the disease biology of this aggressive cancer is poorly understood and there is no accepted standard of care therapy for patients with advanced disease. Tumor-derived cell lines have been established from human TFE3-RCC providing useful models for preclinical studies. TFE3-RCC tumor derived cell lines and their tissues of origin were characterized by IHC and gene expression analyses. An unbiased high-throughput drug screen was performed to identify novel therapeutic agents for treatment of MiT-RCC. Potential therapeutic candidates were validated in in vitro and in vivo preclinical studies. Mechanistic assays were conducted to confirm the on-target effects of drugs. The results of a high-throughput small molecule drug screen utilizing three TFE3-RCC tumor-derived cell lines identified five classes of agents with potential pharmacological efficacy, including inhibitors of phosphoinositide-3-kinase (PI3K) and mechanistic target of rapamycin (mTOR), and several additional agents, including the transcription inhibitor Mithramycin A. Upregulation of the cell surface marker GPNMB, a specific MiT transcriptional target, was confirmed in TFE3-RCC and evaluated as a therapeutic target using the GPNMB-targeted antibody-drug conjugate CDX-011. […] The results of the high-throughput drug screen and validation studies in TFE3-RCC tumor-derived cell lines have provided in vitro and in vivo preclinical data supporting the efficacy of the PI3K/mTOR inhibitor.
# SEQUENCE No. (e.g., 1, 2, 3, etc.); […] (e.g., Cells, Incubation, Reagent, etc.); VALUE; DESCRIPTION.
# 1; Cells; 3 uL; white, solid-bottom Grenier assay plate.
# 2; Compounds; 23 nL; Kalypsis pin-tool (Wako USA).
# 3; Incubation; 48 hr; 37 C, 5% CO2, 95% humidity.
# 4; Reagent; 3 uL; CellTiter-Glo reagent (Promega).
# 5; Incubation; 15 min; room temperature.
# 6; Detection; Luminescence; ViewLux plate reader (PerkinElmer).
# NOTES (numbers refer to Sequence numbers above)
# 1. Quantitative high-throughput screening (qHTS) of 1912 pharmacologically defined small molecule compounds was conducted on three TFE3-fusion cell lines bearing three different fusion partners (UOK109, UOK124, UOK145). Briefly, 500 cells in complete growth media were plated into white, solid-bottom, 1536-well tissue culture treated plates (Grenier Cat. 789173-F) using a Multidrop Combi cassette dispenser.
# 2. Twenty-three nanoliter of 1912 pharmacologically defined small molecule compounds of the NCATS Mechanism Interrogation PlatE (MIPE) version 4.0 were added to each assay plate using a Pintool Dispenser (Wako) equipped with 1536 pin head.
# 3. Plates were covered with stainless steel gasketed lids and incubated for 48 hours at standard cell culture conditions.
# 4. Viability was assessed by adding 3uL of CellTiter-Glo detection reagent (Promega).
# 5. Plates were covered with gasket lids and incubated for 15 minutes at room temperature.
# 6. Luminescence was measured on a ViewLux plate reader (PerkinElmer). Post-screen data processing used DMSO controls as 100% viability and empty wells as 0% viability and dose response curve fitting was done for all 11 concentrations for each compound.
# [1] = TFE3-RCC UOK109 viability, measured here: UOK109 Z-AUC
# [2] = TFE3-RCC viability, measured here: UOK124 Z-AUC
# [3] = TFE3-RCC viability, measured here: UOK145 Z-AUC
# Potency means the concentration at half of the fitted maximal effect.
Structure (SMILES),Potency (TFE3-RCC UOK109 viability),z-score [1],z-score [2],z-score [3]
Cc1ccc(C(=O)N(CCCN)[C@@H](c2oc3cc(Cl)ccc3c(=O)c2Cc2ccccc2)C(C)C)cc1,37.2 µM (active),-1.98,-1.71,-2
CO[C@H]1/C=C\O[C@@]2(C)Oc3c(C)c(O)c4c(O)c(c(C=NN5CCN(C6CCCC6)CC5)c(O)c4c3C2=O)NC(=O)C(C)=CC=C[C@H](C)[C@H](O)[C@@H](C)[C@@H](O)[C@@H](C)[C@H](OC(C)=O)[C@H]1C,0.105 µM (active),-1.72,-2.38,-2.93
CC(C)=CCCC(C)=CCCC(C)=CCCC(C)=CCCC(C)=CCCC(C)=CCCC(C)=CCCC(C)=CCCC(C)=CCO,–,0.865,0.571,1.27
C=C1c2cccc(O)c2C(O)=C2C(=O)[C@@]3(O)C(O)=C(C(N)=O)C(=O)[C@@H](N(C)C)[C@@H]3[C@@H](O)[C@H]12,–,1.5,0.336,0.104
COc1ccc2c(c1)CC[C@H]1[C@@H]2CC[C@]2(C)[C@@H](NCCCCCCN3C(=O)C=CC3=O)CC[C@H]12,–,1.13,0.647,0.661
NC[C@H]1O[C@H](O[C@@H]2[C@@H](O)[C@@H](O[C@H]3O[C@H](CO)[C@@H](O)[C@H](N)[C@@H]3O)[C@H](N)C[C@@H]2N)[C@H](O)[C@@H](O)[C@H]1O,–,1.51,0.542,0.0704
CNc1nc(Nc2ccc(C(=O)N3CCOCC3)cc2OC)ncc1Cl,–,0.622,-0.0223,0.626
CCCCC[C@H](O)C=C[C@H]1[C@H](O)CC(=O)[C@H]1CCCCCCC(=O)O,–,1.1,0.386,1.28
CCOC(=O)[C@@H](N)CCC(=O)N[C@@H](CSCc1ccccc1)C(=O)N[C@@H](C(=O)OCC)c1ccccc1,–,-0.0164,0.492,0.0682
CCOC(=O)N1c2ccc(C(F)(F)F)cc2[C@@H](N(Cc2cc(C(F)(F)F)cc(C(F)(F)F)c2)C(=O)OC)C[C@H]1CC,–,0.825,0.72,0.57
CO[C@H]1C=CO[C@@]2(C)Oc3c(C)c(O)c4c(O)c(c(C=NN5CCN(C)CC5)c(O)c4c3C2=O)NC(=O)C(C)=CC=C[C@H](C)[C@H](O)[C@@H](C)[C@@H](O)[C@@H](C)[C@H](OC(C)=O)[C@H]1C,–,2.16,2,1.3
c1ccc(CNc2nc(N3CCOc4ccccc43)nc3c2CCCC3)cc1,–,0.901,0.197,0.631
C[C@]12C=CC(=O)C=C1CC[C@@H]1[C@@H]2[C@@H](O)C[C@@]2(C)[C@@H]1CC[C@]2(O)C(=O)CO,–,0.748,0.34,-1.47
